# Experiments:
# Conditions in all cases: concentration: 1 μM, replicates: in singlicate; n = 1
# EPHA7 = system: EPHA7
# EPHA8 = system: EPHA8
# EPHB1 = system: EPHB1
# EPHB2 = system: EPHB2
# EPHB3 = system: EPHB3
# EPHB4 = system: EPHB4
# EPHB6 = system: EPHB6
# ERBB2 = system: ERBB2
# ERBB3 = system: ERBB3
# ERBB4 = system: ERBB4
# ERK1 = system: T1, ERK1
# T1 construct: gene MAPK3
# ERK2 = system: T2, ERK2
# T2 construct: gene MAPK1
# ERK3 = system: T3, ERK3
# T3 construct: gene MAPK6
# ERK4 = system: T4, ERK4
# T4 construct: gene MAPK4
# ERK5 = system: T5, ERK5
# T5 construct: gene MAPK7
# ERK8 = system: T6, ERK8
# T6 construct: gene MAPK15
# ERN1 = system: ERN1
# FAK = system: T7, FAK
# T7 construct: gene PTK2
# FER = system: FER
# FES = system: FES
# 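Note: KINOMEscan kinase panel screen.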
Compound,%Inh (EPHA7) [%],%Inh (EPHA8) [%],%Inh (EPHB1) [%],%Inh (EPHB2) [%],%Inh (EPHB3) [%],%Inh (EPHB4) [%],%Inh (EPHB6) [%],%Inh (ERBB2) [%],%Inh (ERBB3) [%],%Inh (ERBB4) [%],%Inh (ERK1) [%],%Inh (ERK2) [%],%Inh (ERK3) [%],%Inh (ERK4) [%],%Inh (ERK5) [%],%Inh (ERK8) [%],%Inh (ERN1) [%],%Inh (FAK) [%],%Inh (FER) [%],%Inh (FES) [%]
CCc1ccc(-c2ccc3c(c2)-c2c(cnn2C)S(=O)(=O)N3C)cc1,0,0,0,0,0,1,25,0,0,4,4,6,0,0,0,0,0,38,0,0
COc1cc(Nc2nccc(-c3c(-c4cccc(NC(=O)c5c(F)cccc5F)c4)nn4ccccc34)n2)cc(OC)c1OC [GSK323521],15,20,14,9,1,8,71,6,0,12,25,36,0,3,0,24,2,0,14,0
CC(C)c1nc(-c2cccc(NS(=O)(=O)c3c(F)cccc3F)c2F)c(-c2ccnc(Nc3ccc(N4CCOCC4)nc3)n2)s1 [GSK2008607],0,99.4,40,0,0,0,99,92.1,97.7,97.7,0,0,9,42,2,93.5,65,32,71,23
CCS(=O)(=O)c1ccc(OC)c(Nc2nccc(-c3c(-c4cccc(NC(=O)c5c(F)cccc5F)c4)nn4ncccc34)n2)c1 [GSK326180],5,24,15,12,100,12,16,99.3,0,100,0,5,13,47,0,0,22,0,22,0
COc1cc2c(cc1OCCN1CCNCC1)ncc1c3ccc(C#N)cc3[nH]c21,0,0,0,2,0,0,55,4,0,28,0,0,0,23,15,12,44,10,0,2
c1ccc(Oc2ccc(Nc3ccnc4cc(-c5ccc(CNCCN6CCOCC6)o5)ccc34)cc2)nc1 [GW567145],0,7,0,5,0,0,98,44,98.4,7,0,0,0,0,0,0,26,0,0,5
O=c1[nH]cc(-c2ccc(N3CCOCC3)cc2)c2sc(-c3cn[nH]c3)cc12 [GSK2276055],9,12,6,0,0,2,31,3,0,24,0,0,0,19,0,0,11,0,0,0
CN(c1ccc(NC(=O)Nc2cc(C(F)(F)F)ccc2F)cc1)c1ccnc(Nc2ccc(S(N)(=O)=O)cc2)n1 [GW809893],97.9,99.9,97.5,95.7,50,95,98.8,0,35,0,0,0,0,0,79,98.6,5,98.8,84,72
O=C(Nc1cccc(-c2nn3ccccc3c2-c2ccnc(Nc3cccc(F)c3)n2)c1)c1c(F)ccc(F)c1Cl [GSK357952],11,19,6,0,4,8,48,82,0,76,0,0,0,0,0,20,17,0,45,6
Cc1ccc(F)c(C(=O)Nc2cccc(-c3nn4ccccc4c3-c3ccnc(Nc4cccc(F)c4)n3)c2)c1F [GSK361061],41,53,40,0,9,10,94.3,88,25,96.4,26,0,16,21,0,0,25,0,40,0

# From paper PMC5540273 (PLoS ONE, 2017)
